Some test systems named below: HCT-15 colon; HT29 colon; SNB-75 CNS; SNB-19 CNS; U251 CNS; PC-3 prostate; SK-MEL-5 melanoma; UACC-62 melanoma; LOX IMVI melanoma; SK-MEL-28 melanoma.
Holding throughout (assay): NCI-60 one-dose screen, 48 h (100 = growth as untreated, 0 = no growth, -100 = all killed)
Holding throughout (conditions): 10 µM unless noted

About 83,000 compounds went through this panel and 20% of them were active in at least one assay; those are over-represented in the sample as a whole.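 How to read the values: 0–100, growth inhibition (40 = 60% inhibited); 0, no net growth; -100 to 0, cell death (-40 = 40% of starting cells died; -100 = all dead).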 Values without a mark were called inactive. Active and inactive are the calls of the source. The calls were made as follows: active = growth percent below 10; inactive = the rest.

Take `C=C1C(=O)O[C@H]2[C@H]1CC/C(Cn1cc(CNCCc3c[nH]c4ccccc34)nn1)=C\CC[C@@]1(C)O[C@@H]21`: the growth with HCT-15 colon is 102%; in the assay on HT29 colon it was 61.2%; in the assay on SNB-75 CNS it was 79.8%; in the assay with SNB-19 CNS, 98.3%; in the assay with U251 CNS, 92.8%; in the assay on PC-3 prostate it was 94.1%. Also, the growth in the assay with SK-MEL-5 melanoma is 96.5%; with UACC-62 melanoma it was 84.7%; in the assay on LOX IMVI melanoma, 94%; in the assay on SK-MEL-28 melanoma, 89%.

As to `Cc1nc2ccc(C(=O)NCc3cc(C(=O)O)c(C)o3)cc2nc1C`, the growth with HCT-15 colon is 105%; in the assay with HT29 colon, 95.6%; in the assay on SNB-75 CNS, 79.4%; with SNB-19 CNS it was 101%; in the assay on U251 CNS, 96.8%; with PC-3 prostate, 90%. Moreover, the growth in the assay with SK-MEL-5 melanoma is 105%; in the assay with UACC-62 melanoma, 94.8%; in the assay on LOX IMVI melanoma it was 94.3%; with SK-MEL-28 melanoma, 103%.

With `Cc1c2c(cn1Cc1ccccc1)CCc1cn(C)nc1-2`, the growth in the assay on HCT-15 colon is 95.1%; with HT29 colon it was 98%; in the assay with SNB-75 CNS, 95.9%; in the assay on SNB-19 CNS it was 105%; with U251 CNS, 97.2%; in the assay with PC-3 prostate, 71.4%. Besides, the growth in the assay with SK-MEL-5 melanoma was 53.5%; in the assay on UACC-62 melanoma, 70.4%; with LOX IMVI melanoma, 85.2%; in the assay on SK-MEL-28 melanoma, 104%.

On to `CCc1cc(Cc2cc(CC)cc(C(C)(C)C)c2O)c(O)c(C(C)(C)C)c1`, for which the growth was 13.8% in the assay with HCT-15 colon; 23.3% with HT29 colon; 42.1% in the assay on SNB-75 CNS; 20% in the assay with SNB-19 CNS; 16.3% in the assay on U251 CNS; 15.1% in the assay on PC-3 prostate. In addition, the growth with SK-MEL-5 melanoma is 6.03% (active); with UACC-62 melanoma, 25.7%; in the assay with LOX IMVI melanoma, 10.5%; in the assay with SK-MEL-28 melanoma it was 46%.

Take `NC(=S)c1csc(CCNC(=O)c2ccccc2)n1`: the growth in the assay with HCT-15 colon is 100%; in the assay with HT29 colon it was 107%; in the assay on SNB-75 CNS it was 97.7%; in the assay with SNB-19 CNS, 107%; with U251 CNS, 97.6%; with PC-3 prostate, 96.6%. Also, the growth is 115% in the assay with SK-MEL-5 melanoma, 105% with UACC-62 melanoma, 110% with LOX IMVI melanoma and 108% in the assay on SK-MEL-28 melanoma.

On to `C[C@@H]1C(=O)N(C[C@H](Cc2ccccc2)NC(=O)OCc2ccccc2)[C@]1(Cc1ccccc1)C(=O)OC(C)(C)C`, for which the growth was 62.9% with HCT-15 colon; 56.3% in the assay on HT29 colon; 68.7% in the assay on SNB-75 CNS; 71.7% with SNB-19 CNS; 63.2% in the assay on U251 CNS; 27.5% in the assay on PC-3 prostate. Further, the growth with SK-MEL-5 melanoma was 58.8%; in the assay on UACC-62 melanoma, 51.9%; with LOX IMVI melanoma it was 73.3%; with SK-MEL-28 melanoma, 85.3%.

For `COc1ccc(-c2nnc(-c3ccc4c(c3)nc(-c3ccccc3)n4C3CCCCC3)o2)cc1`, the growth is 41.9% with HCT-15 colon; 34.9% in the assay on HT29 colon; 98.7% in the assay with SNB-75 CNS; 86% in the assay on SNB-19 CNS; 71.3% with U251 CNS; 18.5% with PC-3 prostate. In addition, the growth in the assay on SK-MEL-5 melanoma was 24.9%; in the assay with UACC-62 melanoma, 43.7%; in the assay with LOX IMVI melanoma it was 36.9%; with SK-MEL-28 melanoma it was 88.5%.

As to `Cc1cnc(Nc2ccc(N3CCN(C)CC3)cc2)nc1Nc1ccc(Cl)c(NS(=O)(=O)C(C)(C)C)c1`, the growth in the assay with HCT-15 colon is 4.29% (active); in the assay on HT29 colon it was -31.1% (active); in the assay on SNB-75 CNS, -36.8% (active); in the assay on SNB-19 CNS, 53.1%; in the assay with U251 CNS, 24.2%; in the assay on PC-3 prostate, 39.4%. In addition, the growth is -8.43% (active) with SK-MEL-5 melanoma, 16.1% with UACC-62 melanoma, -84.4% (active) in the assay on LOX IMVI melanoma and 35.2% in the assay with SK-MEL-28 melanoma.

In the case of `COc1cc2c(cc1OC)-c1ccc3cc4c(cc3c1N(CCN(C)C)C2)OCO4`, the growth is 56.7% with HCT-15 colon; -45.8% (active) with HT29 colon; -5.56% (active) in the assay on SNB-75 CNS; 8.26% (active) in the assay on SNB-19 CNS; -42.9% (active) with U251 CNS; 0.178% (active) in the assay on PC-3 prostate. Moreover, the growth with SK-MEL-5 melanoma is -10.9% (active); in the assay with UACC-62 melanoma, 3.42% (active); in the assay on LOX IMVI melanoma, -83.2% (active); in the assay on SK-MEL-28 melanoma it was 43.7%.

With `Cc1cc(NS(=O)(=O)c2ccccc2)c(OS(=O)(=O)c2ccccc2)cc1C`, the growth with HCT-15 colon is 102%; with HT29 colon it was 111%; with SNB-75 CNS, 89.5%; with SNB-19 CNS, 98.1%; in the assay with U251 CNS, 99.8%; with PC-3 prostate it was 89.7%. Besides, the growth in the assay with SK-MEL-5 melanoma is 102%; with UACC-62 melanoma it was 94%; in the assay with LOX IMVI melanoma, 99.3%; in the assay on SK-MEL-28 melanoma it was 112%.

On to `CCN1CCN(c2ccc(Nc3cc(-c4cccnc4Nc4c(Cl)c(OC)cc(OC)c4Cl)ncn3)cc2)CC1`, for which the growth was 63.3% in the assay on HCT-15 colon; 31.9% with HT29 colon; 42.8% in the assay on SNB-75 CNS; 81% with SNB-19 CNS; 71.6% in the assay with U251 CNS; 55.3% with PC-3 prostate. For the same compound, the growth is 74% with SK-MEL-5 melanoma, 85.9% with UACC-62 melanoma, 44.7% in the assay on LOX IMVI melanoma and 100% in the assay on SK-MEL-28 melanoma.

On to `CNC=O`, for which the growth with HCT-15 colon is 99.3%; in the assay on HT29 colon, 92.6%; with SNB-75 CNS it was 86.8%; in the assay on SNB-19 CNS, 97.5%; in the assay on U251 CNS, 100%; in the assay on PC-3 prostate, 98.1%. Besides, the growth with SK-MEL-5 melanoma was 59.9%; with UACC-62 melanoma it was 96.2%; in the assay on LOX IMVI melanoma, 97.1%; in the assay with SK-MEL-28 melanoma, 96.6%.

On to `COc1ccc(/C(C)=N/NS(=O)(=O)c2ccc(C)cc2)cc1OC`, for which the growth is 103% in the assay on HCT-15 colon; 109% with HT29 colon; 108% in the assay on SNB-75 CNS; 107% with SNB-19 CNS; 99.6% in the assay with U251 CNS; 91.6% in the assay on PC-3 prostate. Further, the growth is 103% with SK-MEL-5 melanoma, 105% with UACC-62 melanoma, 93.1% with LOX IMVI melanoma and 123% in the assay with SK-MEL-28 melanoma.

Source of the values: PubChem BioAssay (NCI).
